# Measured values published in the supplement of paper PMC9023506.
# Where a name gives a salt, the structure may show the parent alone.
# System: Danio rerio larvae (5 dpf)
# Assay: startle response to 20-s acoustic pulses, difference vs DMSO (percentage points (treated minus DMSO)); higher = more of the behaviour than the DMSO vehicle control
# Details: 10 µM; exposure time: 3 h pre-incubation + 3 h imaging
# Method: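 5-dpf wild-type zebrafish larvae were imaged in 96-well plates. They were treated with 190 Tocris FDA-approved drugs at 10 µM (1 µl/ml DMSO) for 3 h before and 3 h during imaging at 28.5 °C, 48 larvae per drug. Automated image analysis gave % time moving and optomotor responses. Values are drug group mean minus DMSO vehicle mean (n=844), in percentage points, for 10 behaviours.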
row,Structure (SMILES),startle response to 20-s acoustic pulses
1,O=C(O)C[C@H](O)C[C@H](O)/C=C/c1c(C2CC2)nc2ccccc2c1-c1ccc(F)cc1 [Pitavastatin calcium],1.52
2,Nc1ncn([C@@H]2O[C@H](CO)[C@@H](O)[C@H]2O)c(=O)n1 [5-Azacytidine],2.64
3,Cc1cc(C2CCCCC2)n(O)c(=O)c1 [Ciclopirox],-9.88
4,C=C1[C@H](CO)[C@@H](O)C[C@@H]1n1cnc2c(=O)[nH]c(N)nc21 [Entecavir],3.11
5,C/C(O)=C(\C#N)C(=O)Nc1ccc(C(F)(F)F)cc1 [Teriflunomide],-4.42
6,CCOC(=O)C1=C(COCCN)NC(C)=C(C(=O)OC)C1c1ccccc1Cl (stereo not given) [Amlodipine besylate],0.195
7,Nc1ccn([C@@H]2O[C@H](CO)[C@@H](O)C2(F)F)c(=O)n1 [Gemcitabine hydrochloride],3.92
8,CCOc1cc(CC(=O)N[C@@H](CC(C)C)c2ccccc2N2CCCCC2)ccc1C(=O)O [Repaglinide],-5.51
9,CC(C)n1c(/C=C/C(O)CC(O)CC(=O)O)c(-c2ccc(F)cc2)c2ccccc21 (stereo not given) [Fluvastatin sodium],1.71
10,CC(C)c1nc(N(C)S(C)(=O)=O)nc(-c2ccc(F)cc2)c1/C=C/[C@@H](O)C[C@@H](O)CC(=O)O [Rosuvastatin calcium],-3.11
11,CC(C)(C(=O)c1cccnc1)c1cccnc1 [Metyrapone],3.51
12,CCCc1nc2c(C)cc(-c3nc4ccccc4n3C)cc2n1Cc1ccc(-c2ccccc2C(=O)O)cc1 [Telmisartan],3.69
13,CNS(=O)(=O)Cc1ccc2[nH]cc(CCN(C)C)c2c1 [Sumatriptan succinate],3.19
14,CC(c1cc2ccccc2s1)N(O)C(N)=O (stereo not given) [Zileuton],-2.9
15,CCc1nc(N)nc(N)c1-c1ccc(Cl)cc1 [Pyrimethamine],1.7
16,CCOc1nc2cccc(C(=O)O)c2n1Cc1ccc(-c2ccccc2-c2noc(=O)[nH]2)cc1 [Azilsartan],3.96
17,CC(C)c1nc(CN(C)C(=O)N[C@H](C(=O)N[C@@H](Cc2ccccc2)C[C@H](O)[C@H](Cc2ccccc2)NC(=O)OCc2cncs2)C(C)C)cs1 [Ritonavir],1.92
18,Cc1cn([C@H]2C=C[C@@H](CO)O2)c(=O)[nH]c1=O [Stavudine],-0.918
19,CC(CCc1ccc(O)cc1)NCCc1ccc(O)c(O)c1 (stereo not given) [Dobutamine hydrochloride],2.42
20,NS(=O)(=O)c1cc2c(cc1Cl)NC(C1CC3C=CC1C3)NS2(=O)=O (stereo not given) [Cyclothiazide],-0.96

row,Structure (SMILES),startle response to 20-s acoustic pulses
1,O=C(NCC1CCCCN1)c1cc(OCC(F)(F)F)ccc1OCC(F)(F)F (stereo not given) [Flecainide acetate],1.77
2,CN1CCC[C@@H]1Cc1c[nH]c2ccc(CCS(=O)(=O)c3ccccc3)cc12 [Eletriptan hydrobromide],1.42
3,CCOC(=O)C1=C(C)NC(C)=C(C(=O)OC)C1c1cccc(Cl)c1Cl (stereo not given) [Felodipine],9.85
4,C[C@H](Cc1cc2c(c(C(N)=O)c1)N(CCCO)CC2)NCCOc1ccccc1OCC(F)(F)F [Silodosin],2.96
5,Nc1nc(Cl)nc2c1ncn2[C@@H]1O[C@H](CO)[C@@H](O)[C@@H]1F [Clofarabine],5.05
6,Cc1ccc(O)c([C@H](CCN(C(C)C)C(C)C)c2ccccc2)c1 [Tolterodine L-tartrate],-5.76
7,CCOc1nc2cccc(C(=O)O)c2n1Cc1ccc(-c2ccccc2-c2nnn[nH]2)cc1 [Candesartan],10.6
8,CCCCCOC(=O)Nc1nc(=O)n([C@@H]2O[C@H](C)[C@@H](O)[C@H]2O)cc1F [Capecitabine],3
9,CC1(C)O[C@@H]2[C@@H](CO[C@@]3(COS(N)(=O)=O)OC(C)(C)O[C@@H]23)O1 [Topiramate],0.811
10,CCCN(CCC)S(=O)(=O)c1ccc(C(=O)O)cc1 [Probenecid],1.66
11,CCCCCCCCc1ccc(CCC(N)(CO)CO)cc1,-1.81
12,COC(=O)C1=C(C)NC(C)=C(C(=O)OC(C)C)C1c1cccc2nonc12 (stereo not given) [Isradipine],-10.3
13,Nc1cccc2c1CN(C1CCC(=O)NC1=O)C2=O (stereo not given) [Lenalidomide],-5.01
14,COc1ccccc1OCC(O)CN1CCN(CC(=O)Nc2c(C)cccc2C)CC1 (stereo not given) [Ranolazine dihydrochloride],2.42
15,CC(=O)Oc1ccccc1C(=O)O [Aspirin],-4.27
16,COCCc1ccc(OCC(O)CNC(C)C)cc1 (stereo not given) [Metoprolol tartrate],6.66
17,CC(=O)Oc1cc2c(s1)CCN(C(C(=O)C1CC1)c1ccccc1F)C2 (stereo not given) [Prasugrel],-10.9
18,CC(C)C(=O)Nc1ccc([N+](=O)[O-])c(C(F)(F)F)c1 [Flutamide],-5.19
19,CCN(Cc1ccncc1)C(=O)C(CO)c1ccccc1 (stereo not given) [Tropicamide],-8.17
20,CC[C@H](C)C(=O)O[C@H]1C[C@@H](C)C=C2C=C[C@H](C)[C@H](CC[C@@H]3C[C@@H](O)CC(=O)O3)[C@H]21 [Lovastatin],-0.839
